From ChEMBL document CHEMBL3433997, “St. Jude Leishmania screening dataset” (2016)

Key:
Assay type in all cases: functional
[1] = molecular target: Solute carrier family 2, facilitated glucose transporter member 1 (Homo sapiens) (UniProt P11166); test: ST_JUDE_LEISH: Cytotoxicity at 2uM final concentration against transgenic Leishmania Mexicana promastigotes LmGLUT1 that are glucose transport deficient and complemented with the human glucose transporter GLUT1. Activity is measured by DNA content using SYBR green in vitro
Chain of Solute carrier family 2, facilitated glucose transporter member 1 (Homo sapiens) (P11166 whole entry): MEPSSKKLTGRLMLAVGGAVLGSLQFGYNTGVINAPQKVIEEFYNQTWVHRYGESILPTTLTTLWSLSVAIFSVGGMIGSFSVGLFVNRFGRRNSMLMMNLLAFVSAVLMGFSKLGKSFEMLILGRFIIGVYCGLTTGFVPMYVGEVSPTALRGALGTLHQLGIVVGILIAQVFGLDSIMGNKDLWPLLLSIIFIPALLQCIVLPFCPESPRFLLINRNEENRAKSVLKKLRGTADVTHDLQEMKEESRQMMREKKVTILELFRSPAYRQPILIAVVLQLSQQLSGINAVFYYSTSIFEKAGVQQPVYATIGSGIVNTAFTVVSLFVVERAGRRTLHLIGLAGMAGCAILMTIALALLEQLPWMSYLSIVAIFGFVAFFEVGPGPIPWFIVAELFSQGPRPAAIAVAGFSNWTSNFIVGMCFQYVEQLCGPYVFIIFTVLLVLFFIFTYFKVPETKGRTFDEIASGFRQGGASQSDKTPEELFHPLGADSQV

[2] = molecular target: Hexose transporter 1 (Plasmodium falciparum) (UniProt O97467); test: ST_JUDE_LEISH: Cytotoxicity at 2uM final concentration against transgenic Leishmania Mexicana promastigotes LmPfHT that are glucose transport deficient and complemented with the Plasmodium falciparum hexose transporter. Activity is measured by DNA content using SYBR green in vitro
[3] = molecular target: Glucose transporter (Leishmania mexicana) (UniProt O61059); test: ST_JUDE_LEISH: Cytotoxicity at 2uM final concentration against transgenic Leishmania Mexicana promastigotes LmGT2 that are glucose transport deficient and complemented with the L. Mexicana glucose transporter 2. Activity is measured by DNA content using SYBR green in vitro

Row | SMILES | inhibition [1] [%] | inhibition [2] [%] | inhibition [3] [%]
1 | Cc1cc(C2CCN(CCCCNC(=O)c3ccc(-c4ccc(C(F)(F)F)cc4)cc3)CC2)c(C)cc1OCC#N | -0.43 | 1.3 | -0.09
2 | Cc1cc(N[C@@H](Cc2ccccc2)C(=O)NCCc2ccccc2)nc(NCc2ccccc2C)n1 | 2.31 | 2.04 | -0.14
3 | COC(=O)CCCCCOc1cc(Cc2cnc(N)nc2N)cc(OC)c1OC | -0.5 | -5.95 | 0.35
4 | COc1ccccc1CCNc1nc(C)cc(NCCC(=O)Nc2ccccc2)n1 | 1.82 | 2.34 | 1.43
5 | CCC(C(=O)Nc1cc(=O)[nH]c2nc(-c3ccco3)nn12)c1ccccc1 (configuration not stated) | 0.95 | 1.55 | 1.71
6 | O=C(Nc1cccc(-c2cccc(-c3nc4cc(C(F)(F)F)ccc4[nH]3)c2)c1)c1ccoc1 | 10.4 | 10.1 | 8.15
7 | CCC[C@@H]([C@@H](CC(C)C)C(=O)N[C@@H](CCC/N=C(/N)NS(C)(=O)=O)C(=O)Nc1nccs1)N(O)C=O | 7.57 | 9.74 | 6.5
8 | O=C(Nc1ccc(-c2csc(-c3nc4ccccc4[nH]3)c2)cc1)Nc1ccc(F)c(F)c1F | 0.67 | 2.98 | 2.02
9 | CCOc1cccc(C2c3c(oc4ccccc4c3=O)C(=O)N2CCN(CC)CC)c1 (configuration not stated) | 4.85 | 2.93 | 3.34
10 | COCCn1c(C)cc(C(=O)CN2C(=O)NC(C)(c3ccc(C(C)(C)C)cc3)C2=O)c1C (configuration not stated) | -1.09 | 1.07 | 1.71
11 | O=C(Nc1ccc(Cl)cc1Cl)NC1CCN(CCCCCNC(=O)C2CC2c2ccc(Cl)c(Cl)c2)CC1 (configuration not stated) | 10.1 | 11.3 | 9.23
12 | CCC(=O)Nc1nnc(Cc2ccc(OC)c(OC)c2)s1 | 9.1 | 10.1 | 6.69
13 | O=C(Nc1ccc(Oc2ccc(OC(F)(F)F)cc2)cc1)c1ccco1 | 2.92 | 1.49 | -0.53
14 | CC(C)(C)CC(C)(C)c1ccc(O)c(CNC2CCCCC2)c1 | 1.96 | 2.09 | -0.74
15 | CC(C)C[C@@H](NC(=O)OC(C)(C)C)C(=O)Nc1ccc(Cc2ccc(NC(=O)[C@@H](CC(C)C)NC(=O)OC(C)(C)C)cc2)cc1 | 3.6 | 3.72 | 0.63
16 | Cc1ccccc1C1CCN(C2CCC(NC(=O)c3ccc(-c4cccs4)s3)CC2)CC1 (configuration not stated) | 2.14 | 1.24 | 1.93
17 | Nc1nc(N)c2c(ccc3c2ccn3Cc2ccccn2)n1 | 86.5 | 92 | 78

Row | SMILES | inhibition [1] [%] | inhibition [2] [%] | inhibition [3] [%]
18 | COc1nc2c(N3CCN(CCNCc4ccc5c(n4)NC(=O)CS5)CC3)ccnc2cc1F | 0.45 | -0.85 | 0.49
19 | CSc1ccc2nccc(Nc3ccc(Oc4ccccc4)cc3)c2c1 | 5.73 | 6.24 | 1.56
20 | CCCc1cc(NCc2ccncc2)nc(Nc2ccc(F)cc2)n1 | 13.4 | 8.66 | 2.99
21 | COc1ccc(NC(=O)CCNc2cc(C)nc(Nc3ccccc3)n2)cc1 | 5.84 | 5.64 | 5.8
22 | CCN(CC)CCNC(=O)c1ccc(NC(=O)c2cc3c(C)nn(-c4ccc(Cl)cc4)c3s2)cc1 | 2.43 | 2.37 | 1.83
23 | CCCN(Cc1nnc(-c2cccs2)o1)C(=O)C1COc2ccccc2O1 (configuration not stated) | 1.59 | 3.17 | 1.58
24 | O=C(/C=C/c1ccc(Cl)c(Cl)c1)NCCCCCN1CCCN(C(=O)Nc2ccc(Br)cc2)CC1 | 10.6 | 10.3 | 10.2
25 | Cc1ccc(/C=C/C(=O)NC2CCC(N3CCC(c4ccccc4C)CC3)CC2)cc1F (configuration not stated) | 15.1 | 17.5 | 13.7
26 | c1ccc2c(c1)CN(CC1CC1)CC1(CCN(Cc3c[nH]c4cnccc34)CC1)O2 | -0.99 | 0.39 | 0.54
27 | COc1cc(OC)cc(-c2nc3ccc(OCCN(C)C)c(C#N)c3[nH]2)c1 | 0.95 | 4.09 | 2.21
28 | O=C(Nc1cccc(C(F)(F)F)c1)NC1CCN(c2ccnc3ccccc23)CC1 | 5.82 | 5.09 | 2.7
29 | O=C1C[C@@H]([S+]([O-])Cc2nccs2)N1CCOCCCCCCc1ccc(Cl)cc1 (some centres not stated) | 9.09 | 8.24 | 9.2
30 | COC(=O)c1ccc(CCCNCC(O)c2cccc(C(F)(F)F)c2)cc1 (configuration not stated) | 2.51 | 3.05 | 6.4
31 | CN1CCC(NCc2cccc(-c3ccc(S(=O)(=O)NCc4ccccc4)c(F)c3)c2)CC1 | 2.09 | 3.75 | 4.35
32 | O=C(Nc1ccc(-c2ccccc2)cc1)Nc1ccc2c(c1)CCNCC2 | -2.5 | 0.46 | -3.69
33 | CCCc1cc(Cc2cnc(N)nc2N)c2cccnc2c1OC | 6.44 | 4.01 | 4.33
34 | O=C(Nc1cccc(CN2CCCN(Cc3cccc(Cl)c3)CC2)c1)c1ccc(Cl)c(Cl)c1 | 1.69 | 1.9 | 4.28
